± gives the standard deviation of the averaged measurements.
What was measured:
Assay in all cases: promoter activity interaction Z-score (Lux/OD deviation from empty-vector control); higher = stronger promoter induction by the compound
[1] = system: E. coli BW25113 acrABp lux reporter
Outline: (§1)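 E. coli BW25113 (wild type or marA, soxS or rob deletion) carrying low-copy luxCDABE promoter reporters grew in 40 µl LB Lennox in 384-well plates at 37°C. Each compound was tested at four 1:2 dilutions in biological duplicates. OD600 and luminescence were read every 30 min for 12 h. Areas were taken over 0–8 h (wild type) or 1–9 h (mutants), and wells below 10% of median growth area were removed. The score is the Z-transformed residual of growth-normalised luminescence fitted against the empty-vector control.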

[2] = system: E. coli BW25113 micFp lux reporter
Outline: as §1

[3] = system: E. coli BW25113 ompFp lux reporter
Outline: as §1

[4] = system: E. coli BW25113 robp lux reporter
Outline: as §1

[5] = system: E. coli BW25113 soxSp lux reporter
Outline: as §1

[6] = system: E. coli BW25113 tolCp lux reporter
Outline: as §1

[7] = 24.5 µg/ml, genetic background: wild type
[8] = 24.5 µg/ml, genetic background: ΔmarA
[9] = 24.5 µg/ml, genetic background: Δrob
[10] = 24.5 µg/ml, genetic background: ΔsoxS
[11] = 49.1 µg/ml, genetic background: wild type
[12] = 49.1 µg/ml, genetic background: ΔmarA
[13] = 49.1 µg/ml, genetic background: Δrob
[14] = 49.1 µg/ml, genetic background: ΔsoxS
[15] = 98.1 µg/ml, genetic background: wild type
[16] = 98.1 µg/ml, genetic background: ΔmarA
[17] = 98.1 µg/ml, genetic background: Δrob
[18] = 98.1 µg/ml, genetic background: ΔsoxS
[19] = 196.3 µg/ml, genetic background: wild type
[20] = 196.3 µg/ml, genetic background: ΔmarA
[21] = 196.3 µg/ml, genetic background: Δrob
[22] = 196.3 µg/ml, genetic background: ΔsoxS

Question: With `C[C@H](CCC(=O)O)[C@H]1CC[C@H]2[C@@H]3CC[C@@H]4C[C@H](O)CC[C@]4(C)[C@H]3C[C@H](O)[C@]12C` [Deoxycholic acid] as the compound, how does the “promoter activity interaction Z-score” value [1, 7] read?
Answer: -0.00545 ± 0.031

Question: And the “promoter activity interaction Z-score” value [1, 8]?
Answer: 1.57 ± 0.29

Question: What about the “promoter activity interaction Z-score” value [1, 9] of the same compound?
Answer: -0.132 ± 0.14

Question: What about the “promoter activity interaction Z-score” value [1, 10] of the same compound?
Answer: -0.386 ± 0.27

Question: What about the “promoter activity interaction Z-score” value [1, 11] of the same compound?
Answer: -0.226 ± 0.0089

Question: And the “promoter activity interaction Z-score” value [1, 12]?
Answer: 0.503 ± 0.52

Question: And the “promoter activity interaction Z-score” value [1, 13]?
Answer: -0.0467 ± 0.16

Question: And the “promoter activity interaction Z-score” value [1, 14]?
Answer: -0.057 ± 0.47

Question: What about the “promoter activity interaction Z-score” value [1, 15] of the same compound?
Answer: 0.106 ± 0.28

Question: And the “promoter activity interaction Z-score” value [1, 16]?
Answer: 1.38 ± 1.5

Question: And the “promoter activity interaction Z-score” value [1, 17]?
Answer: -0.154 ± 0.21

Question: What about the “promoter activity interaction Z-score” value [1, 18] of the same compound?
Answer: 0.252 ± 0.27

Question: What about the “promoter activity interaction Z-score” value [1, 19] of the same compound?
Answer: -0.41 ± 0.14

Question: And the “promoter activity interaction Z-score” value [1, 20]?
Answer: 0.181 ± 0.34

Question: What about the “promoter activity interaction Z-score” value [1, 21] of the same compound?
Answer: -0.162 ± 0.13

Question: What about the “promoter activity interaction Z-score” value [1, 22] of the same compound?
Answer: -0.502 ± 0.59

Question: And the “promoter activity interaction Z-score” value [2, 7]?
Answer: -0.343 ± 0.23

Question: What about the “promoter activity interaction Z-score” value [2, 8] of the same compound?
Answer: 0.0199 ± 0.11

Question: What about the “promoter activity interaction Z-score” value [2, 9] of the same compound?
Answer: 0.0283 ± 0.0044

Question: What about the “promoter activity interaction Z-score” value [2, 10] of the same compound?
Answer: -0.264 ± 0.083

Question: And the “promoter activity interaction Z-score” value [2, 11]?
Answer: -0.355 ± 0.065

Question: And the “promoter activity interaction Z-score” value [2, 12]?
Answer: 0.175 ± 0.087

Question: And the “promoter activity interaction Z-score” value [2, 13]?
Answer: -0.0435 ± 0.061

Question: What about the “promoter activity interaction Z-score” value [2, 14] of the same compound?
Answer: -0.146 ± 0.02

Question: And the “promoter activity interaction Z-score” value [2, 15]?
Answer: 0.114 ± 0.12

Question: And the “promoter activity interaction Z-score” value [2, 16]?
Answer: 0.0675 ± 0.083

Question: And the “promoter activity interaction Z-score” value [2, 17]?
Answer: -0.0555 ± 0.049

Question: And the “promoter activity interaction Z-score” value [2, 18]?
Answer: 0.221 ± 0.023

Question: What about the “promoter activity interaction Z-score” value [2, 19] of the same compound?
Answer: 0.0636 ± 0.083

Question: What about the “promoter activity interaction Z-score” value [2, 20] of the same compound?
Answer: 0.21 ± 0.12

Question: And the “promoter activity interaction Z-score” value [2, 21]?
Answer: -0.134 ± 0.011

Question: And the “promoter activity interaction Z-score” value [2, 22]?
Answer: -0.044 ± 0.02

Question: And the “promoter activity interaction Z-score” value [3, 7]?
Answer: -0.553 ± 0.23

Question: And the “promoter activity interaction Z-score” value [3, 8]?
Answer: -1.03 ± 0.14

Question: What about the “promoter activity interaction Z-score” value [3, 9] of the same compound?
Answer: -0.889 ± 0.033

Question: And the “promoter activity interaction Z-score” value [3, 10]?
Answer: -0.771 ± 0.0099

Question: What about the “promoter activity interaction Z-score” value [3, 11] of the same compound?
Answer: -0.241 ± 0.37

Question: And the “promoter activity interaction Z-score” value [3, 12]?
Answer: -0.568 ± 0.061

Question: What about the “promoter activity interaction Z-score” value [3, 13] of the same compound?
Answer: -0.421 ± 0.46

Question: And the “promoter activity interaction Z-score” value [3, 14]?
Answer: -0.619 ± 0.45

Question: And the “promoter activity interaction Z-score” value [3, 15]?
Answer: 0.192 ± 0.079

Question: What about the “promoter activity interaction Z-score” value [3, 16] of the same compound?
Answer: -1.07 ± 0.24

Question: And the “promoter activity interaction Z-score” value [3, 17]?
Answer: -0.618 ± 0.14

Question: And the “promoter activity interaction Z-score” value [3, 18]?
Answer: -0.316 ± 0.15

Question: What about the “promoter activity interaction Z-score” value [3, 19] of the same compound?
Answer: -0.117 ± 0.52

Question: What about the “promoter activity interaction Z-score” value [3, 20] of the same compound?
Answer: -0.473 ± 0.02

Question: And the “promoter activity interaction Z-score” value [3, 21]?
Answer: -0.582 ± 0.058

Question: And the “promoter activity interaction Z-score” value [3, 22]?
Answer: -0.78 ± 0.4

Question: And the “promoter activity interaction Z-score” value [4, 7]?
Answer: 0.346 ± 0.23

Question: And the “promoter activity interaction Z-score” value [4, 8]?
Answer: -0.527 ± 0.51

Question: And the “promoter activity interaction Z-score” value [4, 9]?
Answer: 0.184 ± 0.84

Question: What about the “promoter activity interaction Z-score” value [4, 10] of the same compound?
Answer: -0.0515 ± 0.27

Question: What about the “promoter activity interaction Z-score” value [4, 11] of the same compound?
Answer: 0.0327 ± 0.23

Question: And the “promoter activity interaction Z-score” value [4, 12]?
Answer: 0.517 ± 0.54

Question: What about the “promoter activity interaction Z-score” value [4, 13] of the same compound?
Answer: 0.31 ± 0.44

Question: And the “promoter activity interaction Z-score” value [4, 14]?
Answer: 0.767 ± 0.39

Question: What about the “promoter activity interaction Z-score” value [4, 15] of the same compound?
Answer: 0.553 ± 0.54

Question: And the “promoter activity interaction Z-score” value [4, 16]?
Answer: 0.501 ± 0.48

Question: What about the “promoter activity interaction Z-score” value [4, 17] of the same compound?
Answer: 0.729 ± 1.3

Question: What about the “promoter activity interaction Z-score” value [4, 18] of the same compound?
Answer: -0.0126 ± 0.038

Question: What about the “promoter activity interaction Z-score” value [4, 19] of the same compound?
Answer: 0.502 ± 0.87

Question: What about the “promoter activity interaction Z-score” value [4, 20] of the same compound?
Answer: 0.13 ± 0.13

Question: And the “promoter activity interaction Z-score” value [4, 21]?
Answer: -0.399 ± 0.066

Question: And the “promoter activity interaction Z-score” value [4, 22]?
Answer: 0.439 ± 0.14

Question: And the “promoter activity interaction Z-score” value [5, 7]?
Answer: 0.0465 ± 0.031

Question: And the “promoter activity interaction Z-score” value [5, 8]?
Answer: -0.0486 ± 0.044

Question: What about the “promoter activity interaction Z-score” value [5, 9] of the same compound?
Answer: 0.0418 ± 0.059

Question: And the “promoter activity interaction Z-score” value [5, 10]?
Answer: -0.115 ± 0.036

Question: And the “promoter activity interaction Z-score” value [5, 11]?
Answer: 0.0154 ± 0.03

Question: What about the “promoter activity interaction Z-score” value [5, 12] of the same compound?
Answer: -0.092 ± 0.13

Question: And the “promoter activity interaction Z-score” value [5, 13]?
Answer: -0.0215 ± 0.03

Question: And the “promoter activity interaction Z-score” value [5, 14]?
Answer: -0.228 ± 0.12

Question: And the “promoter activity interaction Z-score” value [5, 15]?
Answer: 0.124 ± 0.18

Question: And the “promoter activity interaction Z-score” value [5, 16]?
Answer: -0.348 ± 0.085

Question: And the “promoter activity interaction Z-score” value [5, 17]?
Answer: -0.0505 ± 0.11

Question: What about the “promoter activity interaction Z-score” value [5, 18] of the same compound?
Answer: -0.203 ± 0.29

Question: And the “promoter activity interaction Z-score” value [5, 19]?
Answer: -0.0569 ± 0.038

Question: And the “promoter activity interaction Z-score” value [5, 20]?
Answer: -0.335 ± 0.053

Question: What about the “promoter activity interaction Z-score” value [5, 21] of the same compound?
Answer: -0.26 ± 0.051

Question: And the “promoter activity interaction Z-score” value [5, 22]?
Answer: -0.515 ± 0.0068

Question: And the “promoter activity interaction Z-score” value [6, 7]?
Answer: 0.918 ± 0.69

Question: What about the “promoter activity interaction Z-score” value [6, 8] of the same compound?
Answer: 0.218 ± 0.13

Question: What about the “promoter activity interaction Z-score” value [6, 9] of the same compound?
Answer: 1.08 ± 1.6

Question: And the “promoter activity interaction Z-score” value [6, 10]?
Answer: 0.883 ± 0.56

Question: And the “promoter activity interaction Z-score” value [6, 11]?
Answer: 0.21 ± 0.56

Question: What about the “promoter activity interaction Z-score” value [6, 12] of the same compound?
Answer: 0.972 ± 1.2

Question: And the “promoter activity interaction Z-score” value [6, 13]?
Answer: 0.2888 ± 0.00083

Question: And the “promoter activity interaction Z-score” value [6, 14]?
Answer: -0.388 ± 0.38

Question: What about the “promoter activity interaction Z-score” value [6, 15] of the same compound?
Answer: 0.816 ± 0.38

Question: And the “promoter activity interaction Z-score” value [6, 16]?
Answer: 0.304 ± 0.81

Question: And the “promoter activity interaction Z-score” value [6, 17]?
Answer: 0.00196 ± 0.37

Question: What about the “promoter activity interaction Z-score” value [6, 18] of the same compound?
Answer: 1.18 ± 1.1

Question: And the “promoter activity interaction Z-score” value [6, 19]?
Answer: -0.28 ± 1.4

Question: And the “promoter activity interaction Z-score” value [6, 20]?
Answer: -0.467 ± 0.27

Question: What about the “promoter activity interaction Z-score” value [6, 21] of the same compound?
Answer: -0.148 ± 0.072

Question: And the “promoter activity interaction Z-score” value [6, 22]?
Answer: -0.718 ± 1.1
